Assay outcomes (PubChem BioAssay)
GLD-1 RNA inh: GLD-1-TGE RNA interaction inhibition (C. elegans). purified GLD-1 + fluorescein TGE RNA, fluorescence polarization. hit rate 0.44% among 320,000. inhibition, % at 5.96 µM. Q17339;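 active means percent inhibition above a per-plate cutoff, the plate mean of test compounds plus 3 SD, cut at about 30% in these data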;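 further: 0% = DMSO wells with GLD-1 and probe and 100% = wells lacking GLD-1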
Target sequence (Q17339 whole entry, looked up): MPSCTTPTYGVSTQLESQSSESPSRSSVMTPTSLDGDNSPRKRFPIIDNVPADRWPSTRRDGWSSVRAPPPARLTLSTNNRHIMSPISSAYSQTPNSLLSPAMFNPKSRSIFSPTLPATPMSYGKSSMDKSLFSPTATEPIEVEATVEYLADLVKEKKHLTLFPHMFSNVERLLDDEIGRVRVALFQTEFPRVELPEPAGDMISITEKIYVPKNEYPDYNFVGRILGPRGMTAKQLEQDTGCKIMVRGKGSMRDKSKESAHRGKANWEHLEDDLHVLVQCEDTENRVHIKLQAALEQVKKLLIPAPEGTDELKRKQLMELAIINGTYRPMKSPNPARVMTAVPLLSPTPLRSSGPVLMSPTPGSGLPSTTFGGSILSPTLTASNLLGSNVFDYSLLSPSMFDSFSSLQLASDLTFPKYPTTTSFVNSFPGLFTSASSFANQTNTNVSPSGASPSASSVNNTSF
MCL1 BIM primary: MCL1-BIM-BH3 interaction inhibition (human); Q07820; GST-MCL1 / FITC-Bim-BH3 fluorescence polarization; inhibition, % at 10.9 µM; hit rate 0.68% among 320,000;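 active means inhibition above the mean inhibition of all tested compounds plus 3 SD, set per campaign, cut at about 40% in these data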;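 further: 0% = DMSO wells and 100% = unlabeled Bim-BH3 peptide control; higher means more loss of mP so more displacement of Bim peptide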
Mcl1-Noxa inh: Mcl-1/Noxa interaction inhibition; TR-FRET Mcl-1/Noxa peptide binding, 2 h; AID 1022; inhibition, % at 21.7 µM; hit rate 1.5% among 220,000;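 active means compounds that cut the protein-peptide binding signal by more than 50% relative to plate controls in a single-dose test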;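 further: His-tagged Mcl-1 with rhodamine Noxa BH3 peptide and terbium anti-His antibody; 0% = Mcl-1 plus Noxa peptide wells and 100% = peptide-only wells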
BCLXL inh: inhibitors of human Bcl-xL; GST-Bcl-xL / FITC-Bim BH3 peptide fluorescence polarization; Q07817; hit rate 0.7% among 320,000; inhibition, % at 10.9 µM;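 active means inhibition above the mean of all tested compounds plus 3 SD, cutoff set per campaign, cut at about 30% in these data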;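 further: 0% = DMSO wells and 100% = unlabeled Bim-BH3 peptide competitor; inhibitors lower millipolarization by displacing the labeled peptide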
Target sequence (Q07817 whole entry, looked up): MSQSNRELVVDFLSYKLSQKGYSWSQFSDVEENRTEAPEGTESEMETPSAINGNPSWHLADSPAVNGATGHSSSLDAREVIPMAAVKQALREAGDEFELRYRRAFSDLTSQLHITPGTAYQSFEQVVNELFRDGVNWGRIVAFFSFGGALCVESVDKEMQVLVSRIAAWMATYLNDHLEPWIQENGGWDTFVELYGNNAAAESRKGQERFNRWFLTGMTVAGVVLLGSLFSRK
Bim-Mcl-1: human Bim-Mcl-1 interaction inhibition. Q07820. Bead-based flow cytometry, Bim peptide-Mcl-1 binding. inhibition, % at 10 µM. hit rate 0.1% among 190,000. AID 1009; in the data active means inhibition above about 40%;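 further: 0% = no compound tracer wells and 100% = peptide blocker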
Mcl1 Bid PPI: Mcl-1/Bid interaction inhibition; Q07820; TR-FRET Mcl-1/Bid-Dy647 peptide binding, 1536-well; inhibition, % at 21.7 µM; hit rate 0.97% among 220,000; AID 1021;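 active means compounds that cut the binding signal by more than half at the single screening dose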;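 further: His-tagged Mcl-1 with europium anti-His antibody binding Bid BH3 peptide; 0% = Mcl-1 plus peptide wells and 100% = peptide-only wells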
BCLXL inh confirm: counter-screen for MCL1 inhibitors: confirmation of human Bcl-xL inhibitors. shares compounds with MCL1 BIM primary. GST-Bcl-xL / FITC-Bim BH3 peptide FP binding. inhibition, % at 10.9 µM. hit rate 54% among 1,700;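 active means inhibition above a cutoff equal to the mean inhibition of all tested compounds plus 3 SD, cut at about 30% in these data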;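 further: 0% = DMSO wells and 100% = unlabeled Bim BH3 control peptide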
MCL1 BIM confirm: confirmation of human MCL1 and BIM-BH3 interaction inhibitors; shares compounds with MCL1 BIM primary; GST-MCL1 / FITC-Bim-BH3 fluorescence polarization; inhibition, % at 10.9 µM; hit rate 61% among 1,700;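 active means inhibition above the average of all tested compounds plus 3 SD, cut at about 40% in these data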;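 further: 0% = DMSO wells and 100% = unlabeled Bim-BH3 control peptide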
GLD1 RNA confirm: confirmation of C. elegans GLD-1 TGE RNA binding inhibitors | inhibition, % at 5.96 µM | shares compounds with GLD-1 RNA inh | hit rate 10% among 550 | AID 2459 | GLD-1/FL-TGE RNA fluorescence polarization, biochemical;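 active means average inhibition across triplicates above the hit cutoff set in the primary screen, cut at about 32% in these data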;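 further: 0% = GLD-1 with RNA probe and DMSO and 100% = wells lacking GLD-1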
* = called active by the depositor. Only some compounds are listed: those with a hit (about 2.3% of all), similar ones and a draw of the others.

COc1ccc(C(=O)CCC(=O)Nc2cccc(Cl)c2)cc1 was read as GLD-1 RNA inh 1, MCL1 BIM primary -3, Mcl1-Noxa inh 7, BCLXL inh -3, Bim-Mcl-1 -1 and Mcl1 Bid PPI 10.
CCCn1c(N)c(Sc2ccccc2[N+](=O)[O-])c(=O)n(CCC)c1=O was read as GLD-1 RNA inh 3, MCL1 BIM primary 5 and BCLXL inh 12.
CCC(=Nc1ccc(N)cc1)C1=C(O)C(C(=O)OC)C(C)(C)CC1=O (centres undefined) was read as GLD-1 RNA inh 46*, MCL1 BIM primary 61*, Mcl1-Noxa inh 16, BCLXL inh 56*, Bim-Mcl-1 5, Mcl1 Bid PPI -59, BCLXL inh confirm 30*, MCL1 BIM confirm 19 and GLD1 RNA confirm -3.
For O=C1C(Cl)=C(N2CCOCC2)C(=O)N1CCc1ccccc1 the results were GLD-1 RNA inh 5, MCL1 BIM primary 4, Mcl1-Noxa inh 0, BCLXL inh 1, Bim-Mcl-1 1 and Mcl1 Bid PPI -43.
Screening Cc1ccc(C)c(-n2c3nc(=O)[nH]c(=O)c-3cc3cc([N+](=O)[O-])ccc32)c1 returned GLD-1 RNA inh 59*, MCL1 BIM primary 87*, Mcl1-Noxa inh 32, BCLXL inh 76*, Bim-Mcl-1 0, Mcl1 Bid PPI -15, BCLXL inh confirm 51*, MCL1 BIM confirm 74* and GLD1 RNA confirm 27.
For Cn1c(=O)c(C(=O)COC(=O)c2cc(C3CC3)nc3ccccc23)c(N)n(Cc2ccccc2)c1=O the results were GLD-1 RNA inh -17, MCL1 BIM primary -29, Mcl1-Noxa inh 3, BCLXL inh -13, Bim-Mcl-1 -1 and Mcl1 Bid PPI -8.
For O=C1NC(=S)/C(=C\c2ccc(-c3ccccc3Cl)o2)S1 the results were GLD-1 RNA inh 60*, MCL1 BIM primary 62*, Mcl1-Noxa inh 100*, BCLXL inh 58*, Bim-Mcl-1 -2, Mcl1 Bid PPI -28, BCLXL inh confirm 91*, MCL1 BIM confirm 116* and GLD1 RNA confirm 29.
O=C(C1CCC(=O)N(C2CCCCCC2)C1)N1CCN(c2ccccc2Cl)CC1 (centres undefined) was read as GLD-1 RNA inh 31*, MCL1 BIM primary 57*, BCLXL inh 89*, BCLXL inh confirm 10, MCL1 BIM confirm -4 and GLD1 RNA confirm 3.
COCCn1cnc2c(c1=O)c1nc3ccccc3nc1n2/N=C/c1ccco1 was read as GLD-1 RNA inh -1, MCL1 BIM primary 11, Mcl1-Noxa inh -15, BCLXL inh 7 and Mcl1 Bid PPI -18.
For Cc1ccc(-c2nc(SC(C)C(=O)c3c(N)n(C)c(=O)n(C)c3=O)n[nH]2)cc1 (centres undefined) the results were GLD-1 RNA inh -3, MCL1 BIM primary 1 and BCLXL inh 0.
For N#Cc1c(SCC(=O)N2CCOCC2)nsc1SCC(=O)N1CCOCC1 the results were GLD-1 RNA inh 50*, MCL1 BIM primary 76*, Mcl1-Noxa inh 1, BCLXL inh 66*, Bim-Mcl-1 -3, Mcl1 Bid PPI 3, BCLXL inh confirm 9, MCL1 BIM confirm 12 and GLD1 RNA confirm -2.
Cc1onc(-c2ccccc2Cl)c1C(=O)NCc1ccc2c(c1)cc(C)n2C was read as GLD-1 RNA inh 68*, MCL1 BIM primary 77*, Mcl1-Noxa inh -7, BCLXL inh 66*, Mcl1 Bid PPI -139, BCLXL inh confirm 34*, MCL1 BIM confirm 47* and GLD1 RNA confirm 16.
`Cc1ccc(C(=O)CSc2nc(O)cc(=O)[nH]2)cc1C` gave GLD-1 RNA inh -4, MCL1 BIM primary 4 and BCLXL inh 0.
For Cc1ccccc1N=C(N)Nc1ccccc1C the results were GLD-1 RNA inh 43*, MCL1 BIM primary 71*, BCLXL inh 63*, BCLXL inh confirm 63*, MCL1 BIM confirm 85* and GLD1 RNA confirm 43*.
Cc1ccc(/C=C2/NC(=O)N(Cc3ccccc3)C2=O)o1 was read as GLD-1 RNA inh 50*, MCL1 BIM primary 49*, Mcl1-Noxa inh 45, BCLXL inh 38*, Bim-Mcl-1 2, Mcl1 Bid PPI -27, BCLXL inh confirm -48, MCL1 BIM confirm -83 and GLD1 RNA confirm -88.
For O=S(=O)(NCc1ccccc1)c1ccc(Cl)cc1 the results were GLD-1 RNA inh -3, MCL1 BIM primary 9, Mcl1-Noxa inh -24, BCLXL inh 7, Bim-Mcl-1 -6 and Mcl1 Bid PPI -18.
O=C(NCc1ccc2c(c1)OCO2)c1cc2c(s1)CSC2 was read as GLD-1 RNA inh 4, MCL1 BIM primary 3, Mcl1-Noxa inh 21, BCLXL inh 0, Bim-Mcl-1 -2 and Mcl1 Bid PPI -25.
Cc1c2cnn(CC(=O)NCc3ccccn3)c(=O)c2c(C)n1Cc1ccccc1 was read as GLD-1 RNA inh 6, MCL1 BIM primary 6 and BCLXL inh -3.
Cc1cc(Br)ccc1SCC(=O)N1CCN(S(=O)(=O)c2ccccc2)CC1 was read as GLD-1 RNA inh 2, MCL1 BIM primary 4 and BCLXL inh 3.
Screening Cc1cccc(N=Cc2cc3c(cc2[N+](=O)[O-])OCO3)c1 returned GLD-1 RNA inh -1, MCL1 BIM primary 16, Mcl1-Noxa inh -3, BCLXL inh 8, Bim-Mcl-1 0 and Mcl1 Bid PPI -80.
O=C(O)c1ccc(Cl)c2c1C1C=CCC1C(c1ccccn1)N2 (centres undefined) was read as GLD-1 RNA inh 39*, MCL1 BIM primary 115*, Mcl1-Noxa inh 89*, BCLXL inh 85*, Bim-Mcl-1 5, Mcl1 Bid PPI 56*, BCLXL inh confirm 58*, MCL1 BIM confirm 82* and GLD1 RNA confirm 21.
CN(C)c1ccc(C(CNC(=O)c2ccc(-c3ccccc3)cc2)N2CCOCC2)cc1 (centres undefined) was read as GLD-1 RNA inh 37*, MCL1 BIM primary 89*, BCLXL inh 80*, BCLXL inh confirm 6, MCL1 BIM confirm -2 and GLD1 RNA confirm -2.
`CN(C)CCCN1C(=O)c2cccc3c([N+](=O)[O-])ccc(c23)C1=O` gave GLD-1 RNA inh 48*, MCL1 BIM primary 77*, Mcl1-Noxa inh 14, BCLXL inh 76*, Bim-Mcl-1 0, Mcl1 Bid PPI -6, BCLXL inh confirm 92*, MCL1 BIM confirm 125* and GLD1 RNA confirm 22.
